Laboratory results from PubChem BioAssay AID1745849 (National Center for Advancing Translational Sciences (NCATS), 2022).
Among all 2,100 compounds or so, about 320 (15%) were called active. Inconclusive results (about 52%) are left out. This is one part of the list. Unmarked numbers belong to inactive results. The call rests on the fitted dose curve; in most records, active means well fitted cell-killing curve with a large enough effect; inconclusive means small, poorly fitted or top-dose-only effect, or effect the other way; inactive means flat fitted curve, though single readings scatter.
On the % scale 0 is the no-effect control and ±100 the full control effect; potency means the concentration at half of the fitted maximal effect.

Test: Viability Counterscreen for CMV-Luciferase Assay of Inhibitors of ATXN expression; further: nearly all actives have a fitted effect of over 55% in size
Settings: HEK-293 CMV-luciferase cells viability, protease fluorescence, 24 h; activity change, negative = cytotoxicity: at the top concentration
Method in brief: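 HEK-293 cells stably expressing a CMV-luciferase reporter were exposed to compounds at several concentrations for 24 hr at 37 degree C. Viability was read as Gly-Phe-AFC fluorescence (25 uM final, 30 min). SteadyGlo luminescence was then measured after 5 min.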
For O=C(N/N=C/c1cc(Br)ccc1O)C(c1ccncc1)N1CCOCC1 (configuration not stated), the “activity change, negative = cytotoxicity” value was -14.8% [at 57.5 µM]. With CCCC/C(C)=N/NC(=O)c1cn(-c2ccccc2)nc1-c1ccccc1 the “activity change, negative = cytotoxicity” value was -5.57%. With c1ccc(Cn2c(-c3ccccc3)c[n+]3c2SCCC3)cc1 the “activity change, negative = cytotoxicity” value was 6.56% [at 57.5 µM]. In the case of O=[N+]([O-])c1ccc(O)c2ncccc12, the Potency was 10 µM (active). With CC1(C)Cc2c(c(N3CCOCC3)nc3sc4c(NN)ncnc4c23)CS1 the “activity change, negative = cytotoxicity” value was 23.7% [at 57.5 µM]. With CCCCn1c(N)c(S(=O)(=O)c2ccc(C)cc2)c2nc3ccccc3nc21 the “activity change, negative = cytotoxicity” value was -27%. In the case of CC(N)c1csc(NC(=O)c2cc(C(C)(C)C)nn2Cc2ccccc2)n1 (configuration not stated), the “activity change, negative = cytotoxicity” value was 7.86%. In the case of COc1ccc(CC(N)c2csc(NC(=O)c3cc(C(C)(C)C)nn3Cc3ccccc3)n2)cc1 (configuration not stated), the “activity change, negative = cytotoxicity” value was -4.75%. For Clc1ccc(-c2cc(C3CCNCC3)[nH]n2)c(Cl)c1, the “activity change, negative = cytotoxicity” value was 26.4% [at 57.5 µM]. With CC(=O)N1CCCc2cc(S(=O)(=O)N3CCCC(C(=O)N4CCN(c5cc(C)ccc5C)CC4)C3)ccc21 (configuration not stated) the “activity change, negative = cytotoxicity” value was -28.6%. For Oc1c(C(Nc2ccccn2)c2cccnc2)cc(Cl)c2cccnc12 (configuration not stated), the “activity change, negative = cytotoxicity” value was 20.9% [at 57.5 µM]. For Cc1ccc(NC(=O)COc2ccc(Br)cc2CO)cc1S(=O)(=O)N1CCOCC1, the “activity change, negative = cytotoxicity” value was -29.7% [at 57.5 µM]. In the case of COc1ccc(O)c(/C=N/NC(=O)c2ccc(N3CCCC3=O)cc2)c1, the “activity change, negative = cytotoxicity” value was -7.9% [at 57.5 µM]. With CCc1cc2c(=O)c(-c3cnn(-c4ccccc4)c3)coc2c(CN2CCOCC2)c1O the “activity change, negative = cytotoxicity” value was -15.4%. For Cn1c(/C=C/c2cccc([N+](=O)[O-])c2)c([N+](=O)[O-])c(=O)n(C)c1=O, the Potency was 14.1 µM (active). For Cc1ccc2nc(N(CCCN(C)C)C(=O)c3ccc(S(=O)(=O)N4CCCCCC4)cc3)sc2c1, the “activity change, negative = cytotoxicity” value was -18.4%. For CCOC(=O)c1c(NC(=O)C(Sc2ccccc2)c2ccccc2)sc(C(=O)N(C)C)c1C (configuration not stated), the “activity change, negative = cytotoxicity” value was -14.8% [at 57.5 µM]. For Cc1nc(SCc2ccc(C(=O)O)cc2)nc2c1CCCC2, the “activity change, negative = cytotoxicity” value was -2.96%. For Cc1cccc(OCCSc2nc3ncnc(N)c3[nH]2)c1, the “activity change, negative = cytotoxicity” value was -23.6% [at 57.5 µM]. In the case of CCOC(=O)C(C(C)=O)c1c(Br)c(O)c(O)c2c(C(=O)c3ccc(C)cc3)coc12 (configuration not stated), the Potency was 10 µM (active). With COCC(C)n1c(C)cc(C(=O)COC(=O)c2cccn2C)c1C (configuration not stated) the “activity change, negative = cytotoxicity” value was 6.82%. For Cc1onc(-c2ccccc2)c1C(=O)N/N=C/c1c[nH]c2ccccc12, the “activity change, negative = cytotoxicity” value was -2.59% [at 57.5 µM]. In the case of O=C(NN=C(c1ccccc1)c1ccccn1)c1ccccc1, the Potency was 3.16 µM (active). For Cc1cc(C)c2c(CC(=O)Nc3ccc(Cl)cn3)coc2c1, the “activity change, negative = cytotoxicity” value was -3.79%. In the case of O=c1ccc2ccccc2c2ccccc12, the Potency was 10 µM (active). In the case of CCC(CC)C(=O)c1c[nH]c(C(=O)NCc2ccccn2)c1, the “activity change, negative = cytotoxicity” value was 3.69% [at 57.5 µM]. In the case of COc1ccccc1OCCN1CSC(=S)N(C)C1, the Potency was 11.2 µM (active). With N#Cc1nc(COc2ccc(-c3ccccc3)cc2)oc1NCc1cccnc1 the “activity change, negative = cytotoxicity” value was -12.5%. In the case of CCCOc1ccccc1C1NC(=O)NC(C)=C1C(=O)OCc1ccccc1 (configuration not stated), the “activity change, negative = cytotoxicity” value was -3.94%. For Cc1ccc(-c2csc(N3CCN(c4cc5c(cc4Cl)nc(-c4ccncc4)n5CCOCCO)CC3)n2)cc1, the “activity change, negative = cytotoxicity” value was -6.98% [at 57.5 µM]. For CN(C)CCCN(C(=O)c1ccc(S(=O)(=O)N2CCCC2)cc1)c1nc2ccc(Br)cc2s1, the Potency was 31.6 µM (active). With CC(C)=CCc1ccc(O)c(=O)cc1C(C)C the “activity change, negative = cytotoxicity” value was -27.9%. For CCN(CC)c1ccc(/C=C/c2cccc[n+]2C)c(OC)c1, the Potency was 14.1 µM (active). With CCC(=O)NC(c1ccc(C)cc1)c1cc([N+](=O)[O-])c2cccnc2c1O (configuration not stated) the Potency was 15.8 µM (active). With CC[C@]12c3[nH]c4ccc(Cl)cc4c3CCN1C(=O)[C@@H](CC(=O)NCC13CC4CC(CC(C4)C1)C3)C[C@@H]2C(=O)N1CCN(C(=O)C2CC2)CC1 the Potency was 22.4 µM (active). In the case of O=C(NC(Nc1nc2ccc([N+](=O)[O-])cc2s1)(C(F)(F)F)C(F)(F)F)c1ccccc1, the Potency was 0.562 µM (active). With CN(C)CCCNc1nc2cc(-c3cccc(Cl)c3)sc2c(=O)n1C the “activity change, negative = cytotoxicity” value was -16.2% [at 57.5 µM]. With CCOC(=O)c1c(C)sc2c1N(C(=O)CN(CC)CC)c1cc(Cl)ccc1S2 the Potency was 15.8 µM (active). With Clc1ccc(COC(Cn2ccnc2)c2ccc(Cl)cc2Cl)c(Cl)c1 (configuration not stated) the “activity change, negative = cytotoxicity” value was -29.7%. For CCn1c2ccccc2c2cc(NC(=O)COC(=O)Cc3cn4ccsc4n3)ccc21, the “activity change, negative = cytotoxicity” value was 1.78%. For O=C(N/N=C\c1c(O)ccc2ccccc12)c1ccc(Cn2cccn2)o1, the “activity change, negative = cytotoxicity” value was 18.6%. With COc1ccc(N2CCN(c3ccnc4cc(Cl)ccc34)CC2)cc1 the “activity change, negative = cytotoxicity” value was 1.26%. For CCc1cc[n+](C2=C([O-])c3ccccc3C(=O)/C2=N\S(=O)(=O)c2cccs2)cc1, the Potency was 17.8 µM (active). For Cc1c(N/N=C(\C#N)C(=O)c2ccccc2)c(=O)n(-c2ccccc2)n1C, the Potency was 11.2 µM (active). In the case of COc1cc(OC)cc(-c2cc3nc(C)c(CCC(=O)NCc4ccccc4)c(C)n3n2)c1, the “activity change, negative = cytotoxicity” value was 0.755% [at 57.5 µM]. In the case of Cn1c(N)c(C(=O)Nc2ccc(-c3ccccc3)cc2)sc1=S, the “activity change, negative = cytotoxicity” value was -0.775% [at 57.5 µM]. With CC1(C)Cc2ccccc2C2=NNC(=O)C2=N1 the Potency was 25.1 µM (active). For COc1ccccc1NC(=S)NC(=O)c1ccc(Cn2cc(Br)cn2)cc1, the “activity change, negative = cytotoxicity” value was 3.03% [at 57.5 µM]. For CN1CCN(c2nc(Nc3ccc(F)cc3)nc(Nc3ccc(F)cc3)n2)CC1, the “activity change, negative = cytotoxicity” value was 20.3% [at 57.5 µM]. In the case of O=C(c1cc(COc2cccc(C(F)(F)F)c2)on1)N1CCC(c2ccncc2)CC1, the “activity change, negative = cytotoxicity” value was -7.2%. In the case of C=CCc1cccc(CNc2nc3ccccc3n2C(C)C)c1O, the “activity change, negative = cytotoxicity” value was -1.07% [at 57.5 µM]. In the case of C=CCN(C(=O)CSc1nc2c(sc3ccccc32)c(=O)n1CCN(CC)CC)c1ccccc1, the Potency was 20 µM (active).
